Assay outcomes deposited in PubChem by The Scripps Research Institute Molecular Screening Center.
PLC-beta3 inh: blocks human PLC-beta3 enzyme activity; AID 720704; Purified PLC-beta3, fluorogenic substrate, fluorescence; 370,000 tested, 0.18% active; Q01970; inhibition, % at 12.2 µM; in the data active = inhibition above about 11%;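 also: 0% = median of compound wells on plate and 100% = full blocker control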
UHRF1 MBD2 ctr: UHRF1 methyl-DNA binding inhibition; Q96T88; UHRF1 binding to methylated oligo, TR-FRET; inhibition, % at 4.4 µM; 370,000 tested, 0.75% active; AID 687016; in the data active = inhibition above about 21%;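 also: UHRF1 SRA domain binding a hemimethylated CpG hairpin DNA probe; 0% = median of test compound wells and 100% = reference inhibitor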
PLCg1 inh: inhibitors of human phospholipase C gamma1 | P19174 | purified PLC-gamma1, fluorogenic substrate, fluorescence | inhibition, % at 12.2 µM | 370,000 tested, 0.84% active; in the data active = inhibition above about 9.5%
MBD2 DNA inh: inhibitors of human MBD2 binding to methylated oligonucleotide; AID 686964; TR-FRET; inhibition, % at 4.4 µM; 370,000 tested, 0.31% active; Q9UBB5; in the data active = inhibition above about 13%
LEDGF integ inh: blocks HIV-1 LEDGF/p75-dependent DNA integration; TR-FRET IN-LEDGF/p75 DNA integration, Eu/Cy5; inhibition, % at 3.7 µM; 370,000 tested, 0.64% active; AID 743269;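 active = inhibition above the screen-wide mean plus 3 SD, cut at about 13% in these data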;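 also: signal is the Cy5 over europium emission ratio at 671 and 618 nm; 0% = plate median of compound wells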
The depositor's hits bear a star; i = inactive. Rows were chosen to be rich in hits. Some 2.4% of all compounds tested hit in one or more screens of this group.

SMILES | PLC-beta3 inh | UHRF1 MBD2 ctr | PLCg1 inh | MBD2 DNA inh | LEDGF integ inh
Cc1cc(NS(=O)(=O)c2ccc(NC(=O)CSc3nc4ncc(Br)cc4[nH]3)cc2)nc(C)n1 | -7 | 39* | 0 | 3 | -6
NC(=O)C1CCN(c2ncc(Br)s2)CC1 | -11 | -2 | -9 | 1 | -3
CC1(C)CC(=O)C2=C(C1)OC1=C(C(=O)CC(C)(C)C1)C2c1ccc(O)c([N+](=O)[O-])c1 | -3 | 3 | 0 | 1 | -10
CC(C1=CCCCC1)c1cnn(C)c1 (stereo not drawn) | 0 | 1 | 2 | -7 | 9
COc1ccc2c(c1OC)CN(C)CCc1cc3c(cc1C(=O)C2)OCO3 | -6 | 21* | 0 | 13 | 6
CCCCNC(=O)/C=C/c1cccs1 | 3 | 0 | 4 | 1 | -4
Cc1cc(C(=O)O)ccc1-c1ccc(/C=C2\SC(=O)N(CC(=O)Nc3ccc4c(c3)OCO4)C2=O)o1 | -22 | 24* | -12 | 6 | -2
COc1ccc(NC(=O)c2cc3ccccn3n2)cc1 | -3 | 30* | 1 | -6 | 4
O=C(CSc1nc2ccccc2[nH]1)Nc1cc(C(F)(F)F)ccc1N1CCOCC1 | 2 | -1 | 2 | 2 | -1
Cc1ccc(Cl)cc1NC(=S)N(Cc1ccccc1)Cc1cccnc1 | -10 | 25* | -1 | 9 | -7
COC(=O)C[C@@H]1CC[C@H]2[C@@H](COc3ccc(NS(=O)(=O)c4ccccc4F)cc3C(=O)N2C)O1 | 4 | 3 | 0 | -2 | 5
CC(C)C(=O)N1CCC(Oc2cccnc2)CC1 | 1 | 1 | -1 | 2 | 0
Cc1cc(C)c(Nc2cc(S(=O)(=O)O)c(N)c3c2C(=O)c2ccccc2C3=O)c(C)c1 | 6 | 23* | 6 | 1 | -3
CC(C)(C)CC(=O)Nc1cccc2c1CCCC2 | 0 | 15 | 2 | 5 | 0
O=C(O)c1ccc(NS(=O)(=O)c2ccc(Cl)c(C(=O)Nc3ccccc3)c2)cc1 | -6 | 23* | 5 | -3 | 4
CC(=O)N1CCN(c2ccc(NCc3ccc(Br)o3)cc2)CC1 | -16 | -3 | -11 | -5 | 28*
COc1ccc(N2CCN(C(=O)c3cc4c(s3)-c3ccccc3S(=O)(=O)C4)CC2)cc1 | -6 | 22* | 1 | 5 | 1
CCCCCCCCN1C(=O)[C@@H](CC(=O)NCCCN2CCCC2=O)C[C@@]2(C(=O)OC)C1=C[C@H](C(C)(C)C)O[C@@H]2C | 4 | 35* | 4 | -1 | 4
COC(=O)CSc1nnc(-c2n[nH]c3c2CCC3)n1N | 2 | -1 | 0 | 0 | 1
O=C1COc2ccc(-c3csc(=Nc4ccc(OC(F)F)cc4)n3CC3CCCO3)cc2N1 (stereo not drawn) | 6 | 1 | 8 | -3 | 4
COc1ccc(-c2nc3c(c(SCC(=O)Nc4cccc(O)c4)n2)Cc2c(CO)cnc(C)c2O3)cc1 | -32 | -1 | -17 | 1 | 14*
O=C(NC(=S)Nc1cccc(S(=O)(=O)NC2=NCCC2)c1)c1cc(-c2ccco2)nc2ccccc12 | i | 4 | -368 | 2 | 8
O=C(NC1CCCCN(Cc2ccc(Cl)cc2)C1=O)c1ccccc1-c1ccc(Cl)c(Cl)c1 (stereo not drawn) | 3 | -4 | 2 | -1 | 4
COc1ccc(NC(=O)CSc2nnc(-c3n[nH]c4c3CCC4)n2N)cc1OC | 4 | 0 | 0 | -1 | -4
O=[N+]([O-])c1ccc(-c2cnc(SC(c3ccccc3)c3ccccc3)[nH]2)cc1 | -34 | 45* | -27 | 3 | 2
SMILES | PLC-beta3 inh | UHRF1 MBD2 ctr | PLCg1 inh | MBD2 DNA inh | LEDGF integ inh
Cc1[nH]c2ccccc2c1SCC(=O)N1CCCCC1 | -12 | 3 | -3 | 4 | -1
CCCCCCOC(=O)C[N+](C)(C)CCOC1CC2CCC1(C)C2(C)C (stereo not drawn) | 1 | 2 | -2 | 3 | -3
c1coc(-c2nc3c4ccccc4ccn3c2Cc2ccsc2)c1 | -60 | 22* | -38 | 7 | 5
FC(F)(F)c1ccccc1C(C#Cc1ccccc1)NCc1ccc2c(c1)OCO2 (stereo not drawn) | -1 | -3 | 0 | 4 | -3
C=CC[C@@H](Cc1ccc(F)cc1)C(=O)OC[C@@H]1CCCN1C(=O)[C@H](CC=C)CC(=O)N[C@H](CO)Cc1ccccc1 | 12* | 2 | 9.7* | -1 | 3
O=c1c2ccccc2n(Cc2ccno2)n1[C@@H](Cc1ccccc1)Cn1cc(C2CCCC2)nn1 | -54 | 3 | -37 | 8 | 4
CCc1ccc(NC(=O)CN(c2ccc3c(c2)OCO3)S(=O)(=O)c2c(C)noc2C)cc1 | 4 | 33* | 3 | 1 | 3
CCN(CC)C(=O)CC[C@H]1CC[C@]2(CCCN(C(=O)C(C)(C)C)C2)O1 | 6 | -1 | 1 | 1 | 6
COc1ccc(S(=O)(=O)NCCc2ccc(F)cc2)cc1 | 0 | -3 | -2 | 5 | 2
C/C(=N\N=C(N)N)c1ccc(Cl)cc1Cl | -5 | 38* | 2 | 1 | -5
N=c1n(CCCOc2ccccc2Cl)c2ccccc2n1CC(N)=O | -6 | 25* | 0 | -3 | 3
COc1cc2c(cc1OC)CN(CC(=O)Nc1ccc(F)cc1F)CC2 | -23 | 0 | -12 | -2 | -1
CCC(c1nnnn1-c1ccc2c(c1)OCCO2)N1CCN(C)CC1 (stereo not drawn) | 3 | 6 | 1 | 2 | -2
CCOC(=O)c1cc2c(ccc3ccccc32)oc1=O | i | 29* | i | -5 | -3
Cc1cc(C)cc(C(=O)OCCCN(C)C2CN(Cc3cn(Cc4ccccc4C(F)(F)F)nn3)S(=O)(=O)C2)c1 (stereo not drawn) | 1 | 15 | 1 | 6 | 3
COC[C@H]1CCCN1c1cccc2c1S(=O)(=O)N(C1CC1)CC[C@@H](C)O2 | -9 | 2 | -5 | 2 | -1
Cc1cc(NS(=O)(=O)c2ccc(NC(=O)CSc3nnc(-c4ccc(Cl)cc4)n3Cc3ccco3)cc2)nc(C)n1 | 0 | -4 | 2 | -8 | 5
NC(=O)C1CCN(c2nc(-c3ccc(Oc4ccccc4)cc3)cs2)CC1 | 0 | -1 | 1 | 3 | -5
O=C(CS(=O)CC(=O)Nc1cccc2c1CCCC2)Nc1ccc(F)cc1 (stereo not drawn) | 8 | 6 | 15* | 3 | 4
CCOC(=O)CN1C(=O)N2C[C@H]3CON(C)[C@H]3C[C@H]2c2ccccc21 | 4 | 47* | 3 | -4 | 6
Cc1[nH][nH]c(=O)c1C(c1cc2c(cc1Br)OCO2)c1c(C)[nH][nH]c1=O | 2 | -10 | 0 | 1 | 0
COCc1cc(C)nc(OCC(=O)N/N=C/c2ccc(OC)c(O)c2)c1C#N | -4 | 36* | 0 | -2 | -2
COC(=O)CCc1sc(Nc2ccccc2)nc1-c1ccc(OC)cc1 | -8 | 37* | -8 | 4 | -2
CC1(C)CC2CN(Cc3ccccc3)S(=O)(=O)N2C1 (stereo not drawn) | 0 | 0 | 1 | -2 | -3
